The text below walks through data of publication PMC12215968.

Targets include MYH9 (UniProt P35579); RPL12 (UniProt P30050); NAA15 (UniProt Q9BXJ9); NCAPG (UniProt Q9BPX3); NEFM (UniProt P07197); NOPCHAP1 (UniProt Q8N5I9); NUCB1 (UniProt Q02818); OSBPL8 (UniProt Q9BZF1); PARP1 (UniProt P09874); PLS3 (UniProt P13797); PRKDC (UniProt P78527); PSMD2 (UniProt Q13200); RAN (UniProt P62826); RARS1 (UniProt P54136); RNF20 (UniProt Q5VTR2); RPL22 (UniProt P35268); RPL27 (UniProt P61353); RPL34 (UniProt P49207); RPL6 (UniProt Q02878); RPL7A (UniProt P62424); RPS13 (UniProt P62277); RPS27A (UniProt P62979); RPS6 (UniProt P62753); RPS7 (UniProt P62081); RRP12 (UniProt Q5JTH9); SDHA (UniProt P31040); SEPTIN11 (UniProt Q9NVA2); SEPTIN9 (UniProt Q9UHD8); SF3A1 (UniProt Q15459); SF3B5 (UniProt Q9BWJ5); SMC3 (UniProt Q9UQE7); SMC4 (UniProt Q9NTJ3); SPTAN1 (UniProt Q13813); TMEM109 (UniProt Q9BVC6); TOP1 (UniProt P11387); UBAP2L (UniProt Q14157); USP16 (UniProt Q9Y5T5); VIM (UniProt P08670); XRCC5 (UniProt P13010); YWHAB (UniProt P31946); YWHAH (UniProt Q04917); YWHAZ (UniProt P63104).

Holding throughout (test): cross-linking mass spectrometry
Holding throughout (details): TSTO, in cells

Sequence of YWHAE, P62258 (P62258 whole entry): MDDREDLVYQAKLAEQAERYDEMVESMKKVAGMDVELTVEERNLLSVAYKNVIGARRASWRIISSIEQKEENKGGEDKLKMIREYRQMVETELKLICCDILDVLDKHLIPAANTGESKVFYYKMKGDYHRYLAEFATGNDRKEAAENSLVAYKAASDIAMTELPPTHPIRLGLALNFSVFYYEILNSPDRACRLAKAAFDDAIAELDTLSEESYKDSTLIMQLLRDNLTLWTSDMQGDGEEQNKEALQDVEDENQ
Sequence of YWHAZ (P63104 whole entry): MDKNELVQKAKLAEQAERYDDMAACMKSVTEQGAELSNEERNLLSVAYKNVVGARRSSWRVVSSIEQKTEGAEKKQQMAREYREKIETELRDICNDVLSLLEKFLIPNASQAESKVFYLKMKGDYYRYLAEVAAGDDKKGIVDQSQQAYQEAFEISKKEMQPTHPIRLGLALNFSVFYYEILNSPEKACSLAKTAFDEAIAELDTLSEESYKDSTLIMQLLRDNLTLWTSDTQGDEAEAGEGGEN
Sequence of SF3B5 (Q9BWJ5 whole entry): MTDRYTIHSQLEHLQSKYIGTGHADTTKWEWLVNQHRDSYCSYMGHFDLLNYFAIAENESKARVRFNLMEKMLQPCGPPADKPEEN
Sequence of RRP12 (Q5JTH9 whole entry): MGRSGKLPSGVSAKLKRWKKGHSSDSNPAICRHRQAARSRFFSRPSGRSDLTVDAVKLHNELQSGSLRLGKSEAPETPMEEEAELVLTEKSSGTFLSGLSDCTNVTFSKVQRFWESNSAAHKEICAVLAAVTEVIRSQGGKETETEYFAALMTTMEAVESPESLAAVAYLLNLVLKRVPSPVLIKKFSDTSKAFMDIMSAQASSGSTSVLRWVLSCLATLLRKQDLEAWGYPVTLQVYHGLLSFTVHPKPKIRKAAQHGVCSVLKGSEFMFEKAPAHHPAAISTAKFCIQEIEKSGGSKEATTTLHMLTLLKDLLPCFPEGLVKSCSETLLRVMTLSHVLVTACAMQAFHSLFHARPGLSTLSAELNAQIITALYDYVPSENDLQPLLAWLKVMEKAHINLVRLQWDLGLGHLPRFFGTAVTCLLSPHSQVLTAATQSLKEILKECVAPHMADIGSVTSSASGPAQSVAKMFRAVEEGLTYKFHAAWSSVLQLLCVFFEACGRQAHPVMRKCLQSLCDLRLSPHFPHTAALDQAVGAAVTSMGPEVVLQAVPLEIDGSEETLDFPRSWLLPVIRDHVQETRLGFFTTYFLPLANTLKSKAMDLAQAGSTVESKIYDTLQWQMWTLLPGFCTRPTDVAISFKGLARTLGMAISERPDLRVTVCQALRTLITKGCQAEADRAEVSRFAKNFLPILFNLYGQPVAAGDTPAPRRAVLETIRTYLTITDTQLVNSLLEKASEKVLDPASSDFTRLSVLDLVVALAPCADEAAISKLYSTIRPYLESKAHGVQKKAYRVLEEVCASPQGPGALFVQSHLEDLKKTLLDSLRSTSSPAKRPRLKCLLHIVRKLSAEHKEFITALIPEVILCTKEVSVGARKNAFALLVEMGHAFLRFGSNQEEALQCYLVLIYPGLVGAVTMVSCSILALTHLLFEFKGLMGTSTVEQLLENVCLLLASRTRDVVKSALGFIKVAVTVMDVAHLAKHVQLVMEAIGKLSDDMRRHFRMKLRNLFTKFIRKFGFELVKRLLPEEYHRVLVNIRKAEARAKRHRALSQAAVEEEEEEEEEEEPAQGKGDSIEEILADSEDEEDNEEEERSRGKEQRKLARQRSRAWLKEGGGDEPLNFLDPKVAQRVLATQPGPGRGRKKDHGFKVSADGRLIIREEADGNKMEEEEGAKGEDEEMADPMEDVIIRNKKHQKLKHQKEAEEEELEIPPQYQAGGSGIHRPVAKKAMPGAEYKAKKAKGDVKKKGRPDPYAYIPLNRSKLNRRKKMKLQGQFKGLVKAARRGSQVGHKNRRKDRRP
Sequence of TOP1 (P11387 whole entry): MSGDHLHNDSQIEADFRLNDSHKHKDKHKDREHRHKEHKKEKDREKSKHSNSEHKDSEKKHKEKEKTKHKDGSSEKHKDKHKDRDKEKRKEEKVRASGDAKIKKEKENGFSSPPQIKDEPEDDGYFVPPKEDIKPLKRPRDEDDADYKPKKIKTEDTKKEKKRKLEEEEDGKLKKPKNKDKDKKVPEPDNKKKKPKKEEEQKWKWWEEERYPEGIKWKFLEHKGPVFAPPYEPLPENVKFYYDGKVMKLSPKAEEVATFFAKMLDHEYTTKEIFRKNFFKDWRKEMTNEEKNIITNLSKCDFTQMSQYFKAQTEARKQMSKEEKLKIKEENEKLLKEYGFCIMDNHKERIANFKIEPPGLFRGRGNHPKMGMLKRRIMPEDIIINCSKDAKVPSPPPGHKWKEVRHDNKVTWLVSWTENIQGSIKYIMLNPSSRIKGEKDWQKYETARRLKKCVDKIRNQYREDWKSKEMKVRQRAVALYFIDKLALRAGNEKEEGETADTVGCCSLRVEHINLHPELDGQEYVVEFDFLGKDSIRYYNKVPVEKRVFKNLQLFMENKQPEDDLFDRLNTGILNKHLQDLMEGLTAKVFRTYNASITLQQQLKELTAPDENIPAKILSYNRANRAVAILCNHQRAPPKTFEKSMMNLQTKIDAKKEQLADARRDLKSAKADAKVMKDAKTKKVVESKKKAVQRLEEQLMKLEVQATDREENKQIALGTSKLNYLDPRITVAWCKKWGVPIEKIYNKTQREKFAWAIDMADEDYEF
Sequence of NEFM (P07197 whole entry): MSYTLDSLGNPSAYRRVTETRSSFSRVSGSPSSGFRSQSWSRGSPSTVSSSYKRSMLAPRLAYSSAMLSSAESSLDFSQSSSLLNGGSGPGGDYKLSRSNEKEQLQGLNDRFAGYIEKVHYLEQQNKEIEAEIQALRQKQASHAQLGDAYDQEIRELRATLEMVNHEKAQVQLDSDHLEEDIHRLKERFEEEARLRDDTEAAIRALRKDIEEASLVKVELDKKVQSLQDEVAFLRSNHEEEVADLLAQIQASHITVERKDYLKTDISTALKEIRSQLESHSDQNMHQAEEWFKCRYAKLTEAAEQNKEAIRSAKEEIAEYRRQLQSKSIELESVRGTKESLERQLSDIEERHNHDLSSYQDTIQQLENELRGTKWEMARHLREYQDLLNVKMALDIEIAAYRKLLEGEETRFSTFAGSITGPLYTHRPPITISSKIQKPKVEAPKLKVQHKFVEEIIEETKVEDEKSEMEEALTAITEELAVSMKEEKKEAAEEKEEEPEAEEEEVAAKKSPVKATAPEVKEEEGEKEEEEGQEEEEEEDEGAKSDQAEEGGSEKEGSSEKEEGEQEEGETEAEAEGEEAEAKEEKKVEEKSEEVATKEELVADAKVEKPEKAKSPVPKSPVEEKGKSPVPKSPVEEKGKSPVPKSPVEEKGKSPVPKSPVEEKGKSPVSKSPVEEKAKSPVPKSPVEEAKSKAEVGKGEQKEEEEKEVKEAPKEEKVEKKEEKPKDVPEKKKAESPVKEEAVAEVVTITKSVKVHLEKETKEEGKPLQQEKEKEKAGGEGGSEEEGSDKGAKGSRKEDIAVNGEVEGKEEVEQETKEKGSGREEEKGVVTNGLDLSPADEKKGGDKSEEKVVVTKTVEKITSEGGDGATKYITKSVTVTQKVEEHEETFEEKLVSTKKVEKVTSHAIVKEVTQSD
Sequence of NEFM, P07197 (P07197 whole entry): as above
Sequence of SAP18, O00422 (O00422 whole entry): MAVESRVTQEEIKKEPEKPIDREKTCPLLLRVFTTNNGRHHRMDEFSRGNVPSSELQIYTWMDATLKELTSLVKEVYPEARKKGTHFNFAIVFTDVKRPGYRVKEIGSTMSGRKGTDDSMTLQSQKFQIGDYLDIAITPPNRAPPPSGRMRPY
Sequence of SF3A1 (Q15459 whole entry): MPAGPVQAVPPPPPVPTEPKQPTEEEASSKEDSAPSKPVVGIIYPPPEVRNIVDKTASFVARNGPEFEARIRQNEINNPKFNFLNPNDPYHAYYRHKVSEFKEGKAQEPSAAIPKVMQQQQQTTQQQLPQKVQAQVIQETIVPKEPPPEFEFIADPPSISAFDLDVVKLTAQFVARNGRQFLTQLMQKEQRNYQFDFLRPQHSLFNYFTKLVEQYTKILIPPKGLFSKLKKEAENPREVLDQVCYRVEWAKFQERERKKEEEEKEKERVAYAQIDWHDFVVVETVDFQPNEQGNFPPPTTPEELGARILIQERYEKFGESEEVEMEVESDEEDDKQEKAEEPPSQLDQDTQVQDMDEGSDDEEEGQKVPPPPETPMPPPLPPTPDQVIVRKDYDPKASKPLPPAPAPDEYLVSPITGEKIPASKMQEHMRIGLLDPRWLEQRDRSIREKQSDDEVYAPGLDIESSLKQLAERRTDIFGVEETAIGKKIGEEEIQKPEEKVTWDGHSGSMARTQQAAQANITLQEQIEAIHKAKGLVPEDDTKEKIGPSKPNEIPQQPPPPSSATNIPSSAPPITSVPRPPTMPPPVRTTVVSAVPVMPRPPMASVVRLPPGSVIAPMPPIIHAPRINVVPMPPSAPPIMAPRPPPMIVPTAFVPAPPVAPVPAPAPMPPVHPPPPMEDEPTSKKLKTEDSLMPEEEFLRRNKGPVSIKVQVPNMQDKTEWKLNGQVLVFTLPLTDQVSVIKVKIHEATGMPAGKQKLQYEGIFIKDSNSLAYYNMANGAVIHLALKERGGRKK
Sequence of NAA10, P41227 (P41227 whole entry): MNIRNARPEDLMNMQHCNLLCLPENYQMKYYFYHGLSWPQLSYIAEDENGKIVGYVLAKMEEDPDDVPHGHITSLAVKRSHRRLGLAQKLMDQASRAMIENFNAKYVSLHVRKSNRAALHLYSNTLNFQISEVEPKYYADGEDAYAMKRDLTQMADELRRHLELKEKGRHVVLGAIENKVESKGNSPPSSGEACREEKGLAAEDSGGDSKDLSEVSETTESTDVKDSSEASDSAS
Sequence of NOPCHAP1 (Q8N5I9 whole entry): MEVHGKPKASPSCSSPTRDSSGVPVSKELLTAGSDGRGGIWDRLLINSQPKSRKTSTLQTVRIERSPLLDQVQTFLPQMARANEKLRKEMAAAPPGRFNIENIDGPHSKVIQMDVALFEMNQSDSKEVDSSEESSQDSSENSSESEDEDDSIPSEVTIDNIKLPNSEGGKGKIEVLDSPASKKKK

EEF2, P13639: the values for the cross-linked residues entry with MYH9 and with RPL12 were “K438 - K1775” and “K498 - K40”, respectively.
Take NAA10, P41227: the cross-linked residues entry with NAA15 is “K165 - K286”.
For NCAPD2, Q15021, the cross-linked residues result with NCAPG is “K1065 - K937”.
Regarding SAP18, O00422, the cross-linked residues result in the assay with NEFM is “K114 - K702”.
With GAPDH, P04406, in the assay with NOPCHAP1, the cross-linked residues entry is reported as “K263 - K54”.
For TMED10, P49755, in the assay with NUCB1, the cross-linked residues result was “K145 - K71”.
For the substance LIG1, P18858, in the assay with OSBPL8, the cross-linked residues result was “K240 - K697”.
Consider PGK1, P00558, for which, in the assay with PARP1, the cross-linked residues entry is “K6 - K945”.
For the substance LCP1, P13796, the cross-linked residues entry in the assay with PLS3 was “K88 - K59”.
With XRCC6, P12956, the cross-linked residues entry in the assay with PRKDC is “K189 - K2418”.
On to PSMC5, P62195, for which the cross-linked residues result with PSMD2 is reported as “K162 - K41”.
As for HSPA8, P11142, the cross-linked residues entry with RAN is recorded as “K159 - K28”.
For QARS1, P47897, the cross-linked residues entry in the assay with RARS1 is “K759 - K20”.
In the case of RNF40, O75150, the cross-linked residues result with RNF20 is “K862 - K834”.
Turning to H1-2, P16403, the cross-linked residues entry with RPL22 was “K27 - K5”.
As for ACLY, P53396, the cross-linked residues entry with RPL27 is reported as “K964 - K93”.
As to RANBP1, P43487, in the assay with RPL34, the cross-linked residues result is “K179 - K108”.
Take YBX1, P67809: in the assay with RPL6, the cross-linked residues entry was “K170 - K87”.
For the substance SF3B1, O75533, in the assay with RPL7A, the cross-linked residues entry was “K3 - K97”.
For the substance PAICS, P22234, the cross-linked residues entry with RPS13 was “K110 - K27”.
As to PSMA4, P25789, the cross-linked residues result in the assay with RPS27A is listed as “K239 - K107”.
In the case of ASNS, P08243, the cross-linked residues result with RPS6 was “K511 - K243”.
In the case of SRP9, P49458, in the assay with RPS7, the cross-linked residues result is reported as “K60 - K160”.
Regarding BYSL, Q13895, in the assay with RRP12, the cross-linked residues result is given as “K139 - K185”.
Take SDHB, P21912: in the assay with SDHA, the cross-linked residues result is given as “K167 - K167”.
Turning to SEPTIN7, Q16181, the cross-linked residues entry with SEPTIN11 was “K388 - K378”.
With MCL1, Q07820, the cross-linked residues result in the assay with SEPTIN9 is recorded as “K5 - K141”.
Take SF3A2, Q15428: the cross-linked residues entry with SF3A1 is reported as “K190 - K264”.
Turning to PHF5A, Q7RTV0, the cross-linked residues entry in the assay with SF3B5 was “K13 - K17”.
Consider SF3B3, Q15393, for which the cross-linked residues result with SF3B5 is recorded as “K137 - K17”.
Consider RPL13, P26373, for which, in the assay with SMC3, the cross-linked residues entry is “K200 - K680”.
Take NCAPH, Q15003: the cross-linked residues result with SMC4 is given as “K725 - K99”.
As to SPTBN1, Q01082, the cross-linked residues result in the assay with SPTAN1 is recorded as “K1824 - K613”.
Consider CANX, P27824, for which, in the assay with TMEM109, the cross-linked residues entry is “K516 - K215”.
Turning to PSMD3, O43242, in the assay with TOP1, the cross-linked residues entry is recorded as “K315 - K666”.
On to RPS7, P62081, for which, in the assay with UBAP2L, the cross-linked residues result is “K160 - K109”.
As for TKT, P29401, the cross-linked residues entry in the assay with USP16 was “K319 - K339”.
For NEFM, P07197, the cross-linked residues entry with VIM is “K139 - K143”.
Turning to PAPSS2, O95340, in the assay with XRCC5, the cross-linked residues result is “K5 - K144”.
As for YWHAQ, P27348, in the assay with YWHAB, the cross-linked residues entry is given as “K85 - K11”.
As to YWHAE, P62258, the cross-linked residues result with YWHAH is given as “K12 - K69”; in the assay with YWHAZ, “K12 - K68”.
As for YWHAG, P61981, in the assay with YWHAZ, the cross-linked residues result is on record as “K10 - K85”.
